The full list was thinned out, with hits kept by preference.
Pf Dd2 inh = qHTS Primary assay for Inhibitors of Plasmodium falciparum Dd2 growth in vitro. P. falciparum Dd2 growth, SYBR Green, 72 h. Potency, µM (doses to about 28.9 µM), for inactives: top-dose activity, negative = inhibition, most hits filed as inhibitors. 120,000 compounds, 4.3% hits. AID 1347417, 2020; active = well fitted inhibition curve with a large enough effect;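 note: plate controls were DMSO vehicle for no effect and reference drug for full effect; nearly all actives have a fitted effect of over 65% in size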
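Readout: SYBR Green fluorescence, 485 nm excitation, 535 nm emission, after ~16 h lysis at 37C. Before that, Dd2-infected red cells (2.5% hematocrit) grew 72 h with compound, 29 uM top final concentration.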
Numbers without * were called inactive; i = inactive; [ ] = remark or other dose. Potency is the fitted concentration of half-maximal effect.

SMILES	Pf Dd2 inh
O=C(Cn1c(=O)c2c(n1Cc1ccccc1)CN(Cc1ccccc1)CC2)NCc1ccc(F)cc1	i
CCc1ccc(C(=O)c2cn(Cc3ccc(F)cc3)c3cc(OC)c(OC)cc3c2=O)cc1	11µM*
COc1ccc(C(CC(=O)N(C)Cc2cnc3ccccn23)c2ccccc2)cc1 (stereo not drawn)	-12%
CCOc1cc(C(=O)N2CCc3c([nH]c4ccccc34)C2c2ccccc2)cc(OCC)c1OCC (stereo not drawn)	2µM*
O=C(c1cccs1)c1cn(CCOc2ccccc2Cl)c2ccccc12	3.2µM*
COC(=O)C1=C(C)N(Cc2cccc(F)c2)C(=O)CC1c1ccccc1Cl (stereo not drawn)	i
CC(=O)N1CC2(CCCN(CC3CCCCC3)C2)Cc2ccccc21 (stereo not drawn)	10µM*
COc1ccc(C(=O)N2CCC(Oc3cccnc3)C2)cc1 (stereo not drawn)	-4%
O[C@H]1CCCC[C@@H]1NC1CCN(c2nc3ccc(Cl)cc3s2)CC1	4µM*
COc1ccccc1Oc1ncccc1CNC(=O)c1cccnc1C	-5%
Cc1ccc(CN2CCC3(CC2)COc2ccccc2CN3)cc1	6.3µM*
COCCNc1nc2c([S+](=O)([O-])c3ccc(Br)cc3)nnn2c2ccccc12	1%
Cc1cc(C)cc(C(=O)N2CCN(C3CCN(CCC(C)C)C3=O)CC2)c1 (stereo not drawn)	i
N#C/C(=C/c1cn(Cc2ccc(F)cc2)c2ccccc12)C(=O)Nc1cccc(Cl)c1	10µM*
Cc1ccc(C(C)C)c(OCC(=O)NCC2(N(C)C)CCCCC2)c1	2.8µM*
CC1(C)[C@H](Cc2cc(CCO)on2)C[C@@H]1NCc1ccco1	-27%[44.1 µM]
O=C(CSc1nc2c([nH]c3ccccc32)c(=O)n1-c1ccc(F)cc1)Nc1ccc2c(c1)OCO2	11µM*
O=C(O)C[C@@H]1CCN(C(=O)c2cccs2)C[C@@H]1CCN1CCN(c2cccc(C(F)(F)F)c2)CC1	-48%
O=C(NCC(c1cccnc1)N1CCOCC1)C(=O)Nc1ccc(F)cc1 (stereo not drawn)	9%
CCCNC(=O)N(CCC)CC1CCOC1 (stereo not drawn)	-5%[5.79 µM]
Cc1ccc(OCC(=O)N2CCCN(S(C)(=O)=O)c3ccccc32)cc1	i
COc1ccc(CCNC(=O)c2ccc3c(c2)N(Cc2cccc(Cl)c2)C(=O)CS3)cc1OC	-4%
O=C(COc1ccccc1)N1CCC2(CC1)CC(N(C(=O)c1ccccc1)C1CC1)CCO2 (stereo not drawn)	-20%
CN(Cc1ccccc1)Cc1ccccc1OCC(O)CN1CCCCC1 (stereo not drawn)	0.79µM*
O=C(Nc1cccc(C(F)(F)F)c1)c1cnn(-c2cccc(F)c2)c1C1CCNCC1	11µM*
SMILES	Pf Dd2 inh
O=C(NCc1ccco1)N1CC(n2cc(COc3ccccc3)nn2)C1	-12%
O=C(NCCC1CCN(C(=O)Nc2cccc(F)c2)CC1)c1cc(F)ccc1F	-18%
Cn1cc(C(=O)N2CC[C@@](C)(O)[C@@H](O)C2)c2ccccc21	-3%
C=CCNC(=O)CCc1c(C)nn(-c2ccccc2)c1Oc1ccccc1F	-17%
CCNC(=O)N1CCCN(S(=O)(=O)c2ccccc2)CCC(=O)NCC1	0%
CNc1nccc(N2CCC(CC(=O)NCc3ccncc3)CC2)n1	i
CCO[C@H]1CN(C(=O)c2ccccc2Cc2ccc(C)c(F)c2)C[C@@H]1O	-12%
CCn1cc(S(=O)(=O)N2CCC(N3C(=O)[C@H](OC)[C@@H]3c3ccncc3)CC2)cn1	13%
CC(=O)N1CCC[C@H]1C(=O)N1CCc2nc(C)nc(NC3CC3)c2CC1	0%
COCC1CN(C(=O)Cc2ccc(OC)c(Cl)c2)CC12CCNCC2 (stereo not drawn)	13%
O=C(c1ccccc1OCC1CCCN(CCCc2ccccc2)C1)N1CCCC1 (stereo not drawn)	i
O=C1CCCCCN1C1CCN(Cc2cccnc2)CC1	5%[44.1 µM]
C[C@@]1(O)CCN(C(=O)c2cccc(F)c2)C[C@H]1N1CCCC1	3%[5.79 µM]
COc1cc(NC(=O)Cn2ccn(Cc3ccccc3OC)c(=O)c2=O)cc(OC)c1	34%
Cc1nc([C@@H]2CN(C(=O)c3cc(C)n(Cc4ccco4)c3C)C[C@H]2C(N)=O)n[nH]1	8%
CCN1CCN(CC(O)COc2cccc(CNCc3cnn(CC)c3)c2)CC1 (stereo not drawn)	0%
O=C(c1cccnc1)N1CCC(c2noc(-c3cnccn3)n2)C1 (stereo not drawn)	72%[5.79 µM]
CCN1c2cc(C(=O)N3CCN(c4ccc(OC)cc4)CC3)ccc2C(=O)N2CCCCC21 (stereo not drawn)	-10%
CN1C[C@H](NCc2ccc(C(F)(F)F)cc2)CCC[C@@H](C(=O)N(C)Cc2cccnc2)CC1=O	-7%
Cc1ccc(NC2=N[C@H]3[C@@H](O)[C@H](O)C[C@H](C(=O)N4CCC(C(N)=O)CC4)[C@H]3S2)cc1	7%[44.1 µM]
O=C(Nc1ccccc1F)N1CCC(Oc2ncccc2C(=O)N2CCOCC2)C1 (stereo not drawn)	61%
CCCOc1ccc(CCNC(=O)C2NCCc3[nH]cnc32)cc1OC (stereo not drawn)	5%
